JMJD2A Tudor inh = JMJD2A Tudor domain (human) inhibition; AlphaScreen JMJD2A-Tudor / H3K4me3 peptide binding; Potency, µM (titrated, usually from 114 µM), for the others: at the highest dose activity change, negative = inhibition, most hits filed as inhibitors; actives 4.4% (n = 390,000); O75164; further: potency means the concentration at half of the fitted maximal effect; on the % scale 0 is the no-effect control and ±100 the full control effect; nearly all actives have a fitted effect of over 50% in size
PLK1 PBD inh = blocks phosphopeptide binding to human PLK1 polo-box domain; P53350; Plk1 PBD binding of FITC phosphopeptide, fluorescence polarization; Potency, µM, for inactives: max response, negative = inhibition, usual class: inhibitors; actives 2.8% (n = 360,000); further: potency means the concentration at half of the fitted maximal effect; series mostly up to about 57 µM; on the % scale 0 is the no-effect control and ±100 the full control effect; nearly all actives have a fitted effect of over 65% in size
G9a inh = blocks human histone lysine methyltransferase G9a; Q96KQ7; G9a H3K9 monomethylation, AlphaScreen, 2 h; Potency, µM (doses to about 102 µM), without a hit: at the top dose activity, negative = inhibition, most hits filed as inhibitors; actives 8.8% (n = 350,000); further: potency means the concentration at half of the fitted maximal effect; on the % scale 0 is the no-effect control and ±100 the full control effect; nearly all actives have a fitted effect of over 75% in size
Target sequence (Q96KQ7 913-1193 limits assumed): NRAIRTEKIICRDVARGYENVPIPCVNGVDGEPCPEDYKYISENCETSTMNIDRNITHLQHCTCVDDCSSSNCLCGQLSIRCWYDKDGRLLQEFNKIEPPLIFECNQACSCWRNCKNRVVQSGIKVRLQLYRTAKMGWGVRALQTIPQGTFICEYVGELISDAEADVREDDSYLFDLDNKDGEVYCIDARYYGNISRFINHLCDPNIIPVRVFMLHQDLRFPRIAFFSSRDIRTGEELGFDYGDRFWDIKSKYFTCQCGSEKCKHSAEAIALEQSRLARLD
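AlphaScreen read-out: biotin-H3K9 peptide (500 nM) methylation by 20 nM enzyme with 20 uM SAM, 2 h at room temperature after 15 min compound preincubation; anti-monomethyl H3K9 antibody plus donor/acceptor beads, 10 min dark.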
BAZ2B block = blocks human BAZ2B; Q9UIF8; AlphaScreen BAZ2B-H3K14Ac peptide displacement; Potency, µM (highest dose often 114 µM), without a hit: at the highest dose activity change, negative = inhibition, usual class: inhibitors; actives 4.4% (n = 360,000); further: potency means the concentration at half of the fitted maximal effect; on the % scale 0 is the no-effect control and ±100 the full control effect; nearly all actives have a fitted effect of over 60% in size
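Complex of BAZ2B and biotin-H3K14Ac (50 nM apiece) forms over 30 min at RT, then faces library compounds up to 110 uM for another 30 min; AlphaScreen beads added, 20 min dark incubation, luminescence read.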
HP1b binding inh = blocks HP1-beta chromodomain binding to methylated histone tails. Potency, µM (series often up to 114 µM), for the others: top-dose activity change, negative = inhibition, actives largely listed as inhibitors. AlphaScreen HP1-beta / biotin-H3K9me3 peptide binding. P83916. actives 0.56% (n = 390,000); further: potency means the concentration at half of the fitted maximal effect; nearly all actives have a fitted effect of over 70% in size
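HP1-beta protein (50 nM final) preincubated 30 min at room temperature with biotinylated H3(1-18)K9me3 peptide (50 nM) in PBS pH 7.4, 0.01% Tween-20, then compound added for 30 min. AlphaScreen streptavidin donor/nickel chelate acceptor beads (10 ug/mL final), 30 min dark, luminescence read.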
PI5P4K alpha inh = PI5P4K alpha (human) kinase inhibition; PI5P4Kalpha enzyme, ADP-Glo luminescence, 60 min; stronger effect = lower value; max response, %; actives 1.2% (n = 330,000); active means max response of -50% or lower; inconclusive means between -30% and -50%; inactive means -30% or higher; further: value at the top dose of about 77 µM; on the % scale 0 is the no-effect control and ±100 the full control effect
Target sequence (P48426 whole entry, looked up): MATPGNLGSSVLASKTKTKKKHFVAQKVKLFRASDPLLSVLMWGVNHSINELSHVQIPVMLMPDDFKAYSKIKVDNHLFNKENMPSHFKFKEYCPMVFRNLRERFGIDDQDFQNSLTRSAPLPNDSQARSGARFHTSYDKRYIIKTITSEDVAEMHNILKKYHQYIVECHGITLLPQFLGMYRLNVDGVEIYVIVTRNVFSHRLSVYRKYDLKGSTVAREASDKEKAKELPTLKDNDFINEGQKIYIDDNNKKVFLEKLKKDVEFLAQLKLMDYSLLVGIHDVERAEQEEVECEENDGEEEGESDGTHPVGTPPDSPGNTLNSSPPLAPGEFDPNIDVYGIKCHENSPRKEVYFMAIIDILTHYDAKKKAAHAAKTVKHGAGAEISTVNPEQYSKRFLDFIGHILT
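PI5P4Kalpha ADP-Glo assay; 5 microM ATP final; 60 min RT reaction; HEPES pH 7.4/EGTA/CHAPS, 5% DMSO; controls lacking substrate or enzyme; luminescent end-point.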
Active calls of the source: *; ? = inconclusive; . = no result shown; [ ] = dose if it differs, or a comment. Compounds with a hit are over-represented: about 12% of the library has one in this group of screens. Unless noted, the call rests on the fitted dose curve; in most records, active means well fitted curve in the direction sought with a large enough effect; inconclusive means small, poorly fitted or top-dose-only effect, or another doubt; inactive means no such curve, though single readings can be large; an effect the other way counts as inactive or inconclusive.

SMILES	JMJD2A Tudor inh	PLK1 PBD inh	G9a inh	BAZ2B block	HP1b binding inh	PI5P4K alpha inh
O=C(CSc1nc(-c2cccs2)nc2cc(=O)[nH]n12)Nc1ccccc1	-24%	.	17%[59 µM]	56µM*	32%	.
COc1ccc2c(COC(=O)CC3Sc4ccccc4NC3=O)cc(=O)oc2c1 (stereo not drawn)	-30%	-6%	-51%[59 µM]	-29%	10%	?
COc1cccc(NC(=O)CN(C)C(=O)c2cc(-c3ccccc3)nc3ccccc23)c1	-30%	-1%	?	0%	26%	-3
c1cncc(CNc2ncncc2-c2ccoc2)c1	.	.	-14%[0.501 µM]	.	.	.
CCC1CCCCN1C(=O)Cn1c(=O)n(CCCCCC(=O)NCc2ccccc2Cl)c(=O)c2sccc21 (stereo not drawn)	-18%	.	-4%[59 µM]	-2%	11%	.
CCc1ccc(C#CC2=CC(=O)CC(C)(C)C2)cc1	.	-13%	.	.	.	8
Cc1cc(C)c2nc(NC(=O)C3CC(=O)N(Cc4ccco4)C3)sc2c1 (stereo not drawn)	?	-14%	-26%[59 µM]	40µM*	?	17
COc1cc(C(=O)NCC(c2cccnc2)N2CCc3ccccc32)cc(OC)c1OC (stereo not drawn)	-8%	.	-5%[59 µM]	5%	19%	.
CCN(CC)c1ccc(CN(C(=O)Cc2coc3ccc(C)cc23)C2CCS(=O)(=O)C2)cc1 (stereo not drawn)	?	.	10µM*	10µM*	-16%	.
COc1ccc(NC(=O)/C(Cl)=C(/Cl)S(=O)Cc2ccccc2)cn1 (stereo not drawn)	-9%	2.1µM*	11µM*	10%	49%	-5
Cc1ccc2nc3sc(C(=O)N4CCCc5ccccc54)c(N)c3cc2c1	-35%	-20%	3.2µM*	4%	17%	.
Cc1ccc(CCc2nnc(SCC(=O)Nc3ccccc3Cl)n2-c2ccccc2)o1	-33%	-5%	28µM*	?	-4%	7
CC(=O)Nc1ccc(C(=O)OCCCOC(=O)c2ccc(NC(C)=O)cc2)cc1	-7%	-11%	59%	1%	14%	-7
C=CCn1c(SCC(=O)Nc2ccccc2OC)nnc1-c1ccccn1	?	-14%	18%[59 µM]	?	4%	.
Cn1c(SCC(=O)c2ccccc2)nnc1-c1ccccn1	-9%	-2%	-2%	79µM*	38%	-6
O=C(O)c1cccc(-c2noc(-c3ccccc3F)n2)c1	-19%	.	2%[12.7 µM]	.	.	.
CCOc1ccc(-n2ccnc(SCC(=O)Nc3ccc(OC)cc3OC)c2=O)cc1	?	?	35µM*	?	-15%	-5
COc1cc(/C=C(\C#N)c2nc3ccccc3[nH]2)cc(OC)c1O	?	110%	10µM*	40µM*	-36%	?
COCCNC(=O)COc1ccc(Oc2ccccc2)cc1	-14%	0%	-5%	10%	43%	0
Cc1ccc(C(=O)OCC(=O)NCCNC(=O)COC(=O)c2ccc(C)o2)o1	-4%	-3%	56µM*	-8%	18%	5
CNc1oc(-c2ccc(F)cc2)nc1S(=O)(=O)c1ccccc1	-5%	2%	45µM*	7%	54%	4
Cn1ccc2c([N+](=O)[O-])cccc2c1=O	-25%	30µM*	-25%	-16%	-8%	-15
CC(C)Nc1ncnc2c1ncn2[C@H]1CN(Cc2ccc(F)cc2)C[C@@H](CO)O1	.	0%	.	.	.	8
Cc1ccc(-n2cc(CN3CCN(Cc4nccn4C)CC3)c(-c3cccc(C)c3)n2)cc1	?	3%	?	?	-4%	14
CC(=O)Nc1ccc(Nc2ncnc3ccccc23)cc1	.	.	?	-22%	.	.
SMILES	JMJD2A Tudor inh	PLK1 PBD inh	G9a inh	BAZ2B block	HP1b binding inh	PI5P4K alpha inh
O=C(NNC(=S)NC(=O)c1cccc([N+](=O)[O-])c1)c1ccc(O)cc1	-25%	?	20µM*	5%	-17%	?
COCCNCCCOc1ccc(Cl)cc1Br	7.9µM*	-8%	11µM*	50µM*	?	-3
Cc1c(NC(=O)c2ccccc2)cc(C(C)C)c(O)c1S(=O)(=O)c1ccc(Cl)cc1	-2%	.	-1%[59 µM]	-5%	36%	.
Cc1ccccc1NC(=O)C1CCN(C(=O)c2ccc(F)cc2)CC1	-6%	.	3%[59 µM]	5%	12%	.
CC[n+]1c(C)sc2c(C)cc(C)cc21	-28%	-17%	-46%[59 µM]	-1%	55%	-4
Cc1ccc(NC(=O)c2ncn(CCCNCC3CCCCC3)n2)cc1C	.	-5%	.	.	.	-2
CCOC(=O)CCn1c(CC(=O)OCC)nc2ccccc21	-24%	-10%	50µM*	?	45%	.
COc1cc(OC)c2c(-c3cccc(-c4ccc(N(C)C)cc4)c3)cc(=O)oc2c1	10µM*	-10%	8.9µM*	.	?	3
Cc1cc(O)c2c(C)c(CC(=O)NCc3ccccc3Cl)c(=O)oc2c1	-8%	.	0%[59 µM]	-9%	41%	.
CCCCOc1ccc(C(=O)N/C(=C\c2ccc(Br)cc2)C(=O)NC2CCCCC2)cc1	-15%	.	-2%[59 µM]	1%	17%	.
O=C(CN1C(=O)c2ccccc2C1=O)NCc1ccc(F)cc1	?	7.5µM*	67%	?	4%	-19
O=C(NNS(=O)(=O)c1ccc([N+](=O)[O-])cc1)C(=O)Nc1cccc(C(=O)O)c1	?	?	8.9µM*	56µM*	37%	?
CCOc1ccc(N2CC(NC(=O)c3ccco3)CC2=O)cc1 (stereo not drawn)	4%	.	21%[59 µM]	4%	23%	.
Nc1ccn([C@@H]2O[C@H](C(=O)N3CCSC3)[C@@H](O)[C@H]2O)c(=O)n1	.	-5%	.	.	.	3
c1ccc(OCC2CCNCC2)nc1	-11%	-9%	79µM*	-20%	12%	-1
Nc1ccc(C(=O)N/N=C/c2cn(Cc3ccccc3F)c3ccccc23)cc1	89µM*	1%	.	35µM*	9%	2
CCOC(=O)c1ccc(NC(=S)N(CCCN2CCN(CC)CC2)Cc2ccco2)cc1	-29%	-20%	-40%	-13%	-3%	-3
CCCCN(C)S(=O)(=O)c1ccc(NC2=NS(=O)(=O)c3ccccc32)cc1	-9%	.	-18%[59 µM]	0%	23%	.
Cc1cccc(C)c1NC(=O)CSc1nnc(C)n1CC1CCCO1 (stereo not drawn)	-14%[11.4 µM]	24µM*	21%	-14%	-20%	-4
COc1ccc(CN2CCCN(S(=O)(=O)c3ccc(Br)cc3)CC2)cc1	?	27µM*	10%	?	-5%	-1

Screening results from PubChem.
